PubChem BioAssay (Tox21)
Results filed as inconclusive are left out. Activity calls are given as the source filed them. Calls come from the whole dose curve; as a rule, active = well fitted curve in the direction sought with a large enough effect in the repeat runs; inconclusive = weak or mixed curves; inactive = no such curve, though single readings can be large; an effect the other way counts as inactive or inconclusive.

Legend:
[1] = Caspase-3/7 induction in HepG2 cells by small molecules, qHTS assay (AID 1346978); note: nearly all actives have a fitted effect of over 15% in size; note: potency is the fitted concentration of half-maximal effect
How it was run: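 Caspase-3/7 induction was measured by Caspase-Glo 3/7 luminescence (30 min, room temperature) after a 17 hr compound exposure of wild-type HepG2 cells seeded at 2,000 per well and pre-incubated 5 hr.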

[2] = Caspase-3/7 induction in CHO-K1 cells by small molecules, qHTS cell viability counter screen (AID 1346979); note: nearly all actives have a fitted effect of over 35% in size
How it was run: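 To flag cytotoxic compounds, treated CHO-K1 wild-type cells were given CellTiter-Fluor at 16hr and read fluorescently after 1hr at 37C; the caspase-3/7 luminescence was measured in these same wells.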

[3] = Caspase-3/7 induction in CHO-K1 cells by small molecules, qHTS assay (AID 1346980); note: nearly all actives have a fitted effect of over 15% in size
How it was run: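 Luminescent Caspase-Glo 3/7 read (30min, room temperature) quantified apoptosis induction. Cells were wild-type CHO-K1, treated with compound for 17hr at 37 C and 5% CO2.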

[4] = biological target: Nuclear receptor subfamily 1 group I member 2 (Homo sapiens) (UniProt O75469); experiment: Human pregnane X receptor (PXR) small molecule agonists, qHTS assay (AID 1346982); note: nearly all actives have a fitted effect of over 35% in size; note: potency is the fitted concentration of half-maximal effect
How it was run: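 After plating in 5% charcoal-stripped FBS and a 5 hr rest, PXR-Luc HepG2 cells received compounds in DMSO. Following 24 hr at 37 C, ONE-Glo was added and light output read.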

[5] = biological target: Nuclear receptor subfamily 1 group I member 2 (Rattus norvegicus) (UniProt Q9R1A7); experiment: Rat pregnane X receptor (rPXR) activation by small molecules, qHTS assay (AID 1346983); details: rPXR luciferase reporter cells, One-Glo luminescence, 24 h; max activation: active compounds read high; note: nearly all actives have a fitted effect of over 20% in size; note: potency is the fitted concentration of half-maximal effect
How it was run: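 Luminescent readout (One-Glo luciferase, 30 min room temperature) followed 24 hr compound treatment at 37 C of rPXR cells plated 2,000 per well and preincubated 5hr; qHTS format with compounds delivered in DMSO.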

[6] = biological target: Nuclear receptor subfamily 1 group I member 2 (Homo sapiens) (UniProt O75469); experiment: CYP3A4 induction through human pregnane X receptor (PXR) by small molecules, qHTS assay (AID 1346984); note: nearly all actives have a fitted effect of over 40% in size
How it was run: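 Human PXR activation is tracked via CYP3A4 promoter-luciferase in DPX-2 (HepG2) cells. Compounds treat cells for 24hr at 37C, and luminescence is read after One-Glo.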

[7] = biological target: Nuclear receptor subfamily 1 group I member 2 (Homo sapiens) (UniProt O75469); experiment: Human pregnane X receptor (PXR) activation by small molecules, qHTS assay (AID 1346985); note: nearly all actives have a fitted effect of over 40% in size; note: potency is the fitted concentration of half-maximal effect
How it was run: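 DPX-2 cells (HepG2 co-transfected with a PXR response element and a CYP3A4-promoter luciferase construct) were seeded at 2,000 per well, rested 5 hr at 37C, then exposed to DMSO-dissolved compounds for 24 hr. Activation was read as luciferase luminescence.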

[8] = biological target: Cytochrome P450 2D6 (Homo sapiens) (UniProt P10635); experiment: Cytochrome P450 Family 2 Subfamily D Member 6 (CYP2D6) small molecule antagonists: luciferase reporter qHTS assay (AID 1671196); note: nearly all actives have a fitted effect of over 50% in size; note: potency is the fitted concentration of half-maximal effect; for activity change, negative = inhibition: series mostly up to about 120 µM
How it was run: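 Quantitative HTS of Tox21 chemicals against CYP2D6 using a luminescent proluciferin substrate. After NADPH addition, 1 h room-temperature reaction; luminescence recorded 20 min post detection reagent.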

[9] = biological target: Cytochrome P450 2C19 (Homo sapiens) (UniProt P33261); experiment: Cytochrome P450 Family 2 Subfamily C Member 19 (CYP2C19) small molecule antagonists: luciferase reporter qHTS assay (AID 1671197); note: nearly all actives have a fitted effect of over 65% in size; note: potency is the fitted concentration of half-maximal effect; for activity change, negative = inhibition: series mostly up to about 120 µM
How it was run: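 First, compounds are pinned into enzyme-substrate mix and held 10 min at room temperature. Second, NADPH regeneration solution is added and plates incubate 1 h at 37C. Third, detection reagent is added and luminescence read after 20 min.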

[10] = biological target: Cytochrome P450 2C9 (Homo sapiens) (UniProt P11712); experiment: Cytochrome P450 Family 2 Subfamily C Member 9 (CYP2C9) small molecule antagonists: luciferase reporter qHTS assay (AID 1671198); note: nearly all actives have a fitted effect of over 50% in size; note: potency is the fitted concentration of half-maximal effect; for activity change, negative = inhibition: series mostly up to about 120 µM
How it was run: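 Enzyme-substrate mix preincubated with compound 10 min at room temperature; reaction started with NADPH regeneration solution, 1 h 37C. Luminescent luciferin product read after 20 min detection reagent.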

[11] = biological target: Voltage-gated inwardly rectifying potassium channel KCNH2 (Homo sapiens) (UniProt Q12809); experiment: Human Ether-a-go-go-Related Gene (hERG) channel small molecule antagonists: fluorescence cell-based qHTS assay (AID 1671200); note: nearly all actives have a fitted effect of over 50% in size; note: potency is the fitted concentration of half-maximal effect;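 for activity change, negative = inhibition: hERG-expressing U2OS cells given a thallium stimulus after FluxOR II dye loading; series mostly up to about 77 µM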
How it was run: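 Measured: Tl+ flux via fluorescence (480/540 nm) in hERG-expressing U2OS cells after 1 h dye loading at room temperature.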

[12] = biological target: Cytochrome P450 3A4 (Homo sapiens) (UniProt P08684); experiment: Cytochrome P450 Family 3 Subfamily A Member 4 (CYP3A4) small molecule antagonists: luciferase reporter qHTS assay (AID 1671201); note: nearly all actives have a fitted effect of over 50% in size; note: potency is the fitted concentration of half-maximal effect; for activity change, negative = inhibition: series mostly up to about 120 µM
How it was run: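 Setup: enzyme-substrate mix, compound pin transfer, 10 min RT. Reaction: NADPH regeneration solution, 1 h RT. Readout: detection reagent stops turnover, luminescence measured after 20 min, expressed in relative luminescence units.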

[13] = biological target: Cytochrome P450 1A2 (Homo sapiens) (UniProt P05177); experiment: Cytochrome P450 Family 1 Subfamily A Member 2 (CYP1A2) small molecule antagonists: luciferase reporter qHTS assay (AID 1671199); note: nearly all actives have a fitted effect of over 50% in size; note: potency is the fitted concentration of half-maximal effect; for activity change, negative = inhibition: series mostly up to about 120 µM
How it was run: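 Quantitative high-throughput format using the P450-Glo CYP1A2 system. Reaction initiated by NADPH regeneration solution, 1 h at room temperature, then stopped with detection reagent; luminescence measured 20 min later.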

[14] = Caspase-3/7 induction in HepG2 cells by small molecules, qHTS cell viability counter screen (AID 1346981); note: series mostly up to about 92 µM; nearly all actives have a fitted effect of over 30% in size
How it was run: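 The parent HepG2 line is plated at 2,000 cells per well and rested 5 hr before compound pinning from DMSO stocks. Following a 16-hr treatment at 37 C, a fluorogenic live-cell substrate (CellTiter-Fluor) reports viability after 1 hr.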
% is set by controls: 0 for no effect and ±100 for the full control effect.

Chain of Nuclear receptor subfamily 1 group I member 2 (Homo sapiens) (O75469 whole entry, looked up): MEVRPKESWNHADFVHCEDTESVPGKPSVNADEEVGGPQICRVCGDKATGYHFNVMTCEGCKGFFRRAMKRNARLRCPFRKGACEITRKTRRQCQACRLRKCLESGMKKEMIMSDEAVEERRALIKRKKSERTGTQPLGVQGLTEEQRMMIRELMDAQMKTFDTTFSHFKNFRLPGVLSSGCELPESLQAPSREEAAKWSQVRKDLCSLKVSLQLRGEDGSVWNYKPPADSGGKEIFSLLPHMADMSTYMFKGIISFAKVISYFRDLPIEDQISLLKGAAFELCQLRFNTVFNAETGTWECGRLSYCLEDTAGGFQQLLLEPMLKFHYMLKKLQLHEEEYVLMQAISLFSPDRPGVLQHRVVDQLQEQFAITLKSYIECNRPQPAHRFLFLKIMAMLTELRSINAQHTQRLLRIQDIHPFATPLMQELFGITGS
Chain of Cytochrome P450 2D6 (Homo sapiens) (P10635 whole entry, looked up): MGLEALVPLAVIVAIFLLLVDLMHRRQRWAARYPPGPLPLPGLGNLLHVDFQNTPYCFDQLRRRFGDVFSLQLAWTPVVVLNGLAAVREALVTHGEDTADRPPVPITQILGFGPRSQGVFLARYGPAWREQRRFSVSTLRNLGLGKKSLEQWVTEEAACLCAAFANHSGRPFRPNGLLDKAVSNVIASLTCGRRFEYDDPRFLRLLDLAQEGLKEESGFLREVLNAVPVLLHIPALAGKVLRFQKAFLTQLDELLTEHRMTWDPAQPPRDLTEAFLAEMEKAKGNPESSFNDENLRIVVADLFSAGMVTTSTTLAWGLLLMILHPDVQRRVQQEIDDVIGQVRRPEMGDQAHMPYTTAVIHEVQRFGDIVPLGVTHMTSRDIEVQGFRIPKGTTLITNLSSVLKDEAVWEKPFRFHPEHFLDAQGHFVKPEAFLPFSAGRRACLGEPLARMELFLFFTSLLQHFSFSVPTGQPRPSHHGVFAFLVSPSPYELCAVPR
Chain of Cytochrome P450 2C19 (Homo sapiens) (P33261 whole entry, looked up): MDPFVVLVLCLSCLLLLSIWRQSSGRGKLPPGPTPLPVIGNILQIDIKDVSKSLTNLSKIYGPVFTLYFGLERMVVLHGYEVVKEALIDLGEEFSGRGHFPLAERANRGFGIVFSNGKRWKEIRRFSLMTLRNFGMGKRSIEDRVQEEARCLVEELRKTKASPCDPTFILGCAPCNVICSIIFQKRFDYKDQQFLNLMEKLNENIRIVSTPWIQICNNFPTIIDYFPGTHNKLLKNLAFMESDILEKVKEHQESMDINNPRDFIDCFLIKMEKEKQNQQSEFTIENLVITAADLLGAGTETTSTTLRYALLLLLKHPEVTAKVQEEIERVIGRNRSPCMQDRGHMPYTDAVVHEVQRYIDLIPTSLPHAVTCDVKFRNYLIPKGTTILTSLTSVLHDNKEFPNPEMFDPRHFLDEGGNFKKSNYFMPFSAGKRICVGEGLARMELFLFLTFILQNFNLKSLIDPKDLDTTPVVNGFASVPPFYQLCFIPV
Chain of Cytochrome P450 1A2 (Homo sapiens) (P05177 whole entry, looked up): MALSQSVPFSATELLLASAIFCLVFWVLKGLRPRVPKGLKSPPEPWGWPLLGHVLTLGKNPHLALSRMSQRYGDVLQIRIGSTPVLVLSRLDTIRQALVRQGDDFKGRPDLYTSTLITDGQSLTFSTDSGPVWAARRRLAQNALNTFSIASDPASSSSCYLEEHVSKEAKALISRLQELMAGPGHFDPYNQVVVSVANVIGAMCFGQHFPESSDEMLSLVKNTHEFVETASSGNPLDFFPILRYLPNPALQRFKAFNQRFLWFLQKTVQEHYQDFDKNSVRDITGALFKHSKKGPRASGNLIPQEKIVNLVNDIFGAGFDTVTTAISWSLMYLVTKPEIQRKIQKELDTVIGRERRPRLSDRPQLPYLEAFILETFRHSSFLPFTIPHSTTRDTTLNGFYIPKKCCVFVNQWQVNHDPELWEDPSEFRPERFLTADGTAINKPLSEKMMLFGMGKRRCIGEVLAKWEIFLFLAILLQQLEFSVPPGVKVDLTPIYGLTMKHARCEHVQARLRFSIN
Chain of Cytochrome P450 2C9 (Homo sapiens) (P11712 whole entry, looked up): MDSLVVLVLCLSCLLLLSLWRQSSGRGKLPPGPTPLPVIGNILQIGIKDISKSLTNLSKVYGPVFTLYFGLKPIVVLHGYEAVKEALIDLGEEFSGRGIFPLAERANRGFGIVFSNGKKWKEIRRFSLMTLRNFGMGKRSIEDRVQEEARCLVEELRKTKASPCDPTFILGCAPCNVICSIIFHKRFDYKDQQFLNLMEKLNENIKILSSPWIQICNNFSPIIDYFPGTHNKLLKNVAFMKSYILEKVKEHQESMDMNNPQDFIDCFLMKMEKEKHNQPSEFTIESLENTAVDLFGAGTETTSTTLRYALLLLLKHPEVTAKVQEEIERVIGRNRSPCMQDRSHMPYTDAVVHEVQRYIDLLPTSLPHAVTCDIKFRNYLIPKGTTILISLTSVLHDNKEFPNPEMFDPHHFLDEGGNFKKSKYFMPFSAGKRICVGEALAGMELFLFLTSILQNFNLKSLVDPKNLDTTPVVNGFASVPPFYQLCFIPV
Chain of Voltage-gated inwardly rectifying potassium channel KCNH2 (Homo sapiens) (Q12809 whole entry, looked up): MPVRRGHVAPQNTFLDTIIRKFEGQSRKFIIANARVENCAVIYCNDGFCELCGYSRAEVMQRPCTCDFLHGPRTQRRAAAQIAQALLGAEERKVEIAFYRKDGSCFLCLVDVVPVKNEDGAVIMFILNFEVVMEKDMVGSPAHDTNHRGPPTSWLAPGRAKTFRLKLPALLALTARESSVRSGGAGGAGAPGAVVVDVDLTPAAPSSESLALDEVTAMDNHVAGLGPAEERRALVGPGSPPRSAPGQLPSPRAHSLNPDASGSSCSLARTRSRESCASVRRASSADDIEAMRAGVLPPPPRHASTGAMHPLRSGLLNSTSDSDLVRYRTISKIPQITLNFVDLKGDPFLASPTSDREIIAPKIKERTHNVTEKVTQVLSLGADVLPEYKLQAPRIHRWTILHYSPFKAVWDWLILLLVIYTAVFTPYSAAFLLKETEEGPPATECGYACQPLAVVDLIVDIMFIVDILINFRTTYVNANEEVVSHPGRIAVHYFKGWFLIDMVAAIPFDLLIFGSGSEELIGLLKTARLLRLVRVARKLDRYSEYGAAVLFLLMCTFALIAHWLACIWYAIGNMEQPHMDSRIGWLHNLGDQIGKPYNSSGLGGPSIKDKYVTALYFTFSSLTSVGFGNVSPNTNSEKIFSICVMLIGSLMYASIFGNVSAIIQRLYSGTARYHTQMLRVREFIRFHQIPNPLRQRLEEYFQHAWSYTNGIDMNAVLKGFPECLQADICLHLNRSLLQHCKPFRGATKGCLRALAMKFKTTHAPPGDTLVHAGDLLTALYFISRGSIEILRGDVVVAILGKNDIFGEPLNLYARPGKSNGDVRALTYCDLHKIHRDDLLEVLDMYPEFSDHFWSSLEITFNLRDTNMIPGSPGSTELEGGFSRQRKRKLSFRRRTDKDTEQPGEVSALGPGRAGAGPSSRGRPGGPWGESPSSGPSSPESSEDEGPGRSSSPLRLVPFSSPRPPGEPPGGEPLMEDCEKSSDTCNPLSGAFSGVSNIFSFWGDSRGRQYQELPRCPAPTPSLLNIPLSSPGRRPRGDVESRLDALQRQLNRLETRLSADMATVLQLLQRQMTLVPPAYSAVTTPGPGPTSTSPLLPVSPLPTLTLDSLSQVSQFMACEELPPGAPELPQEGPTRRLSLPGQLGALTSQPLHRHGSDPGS
Chain of Nuclear receptor subfamily 1 group I member 2 (Rattus norvegicus) (Q9R1A7 whole entry, looked up): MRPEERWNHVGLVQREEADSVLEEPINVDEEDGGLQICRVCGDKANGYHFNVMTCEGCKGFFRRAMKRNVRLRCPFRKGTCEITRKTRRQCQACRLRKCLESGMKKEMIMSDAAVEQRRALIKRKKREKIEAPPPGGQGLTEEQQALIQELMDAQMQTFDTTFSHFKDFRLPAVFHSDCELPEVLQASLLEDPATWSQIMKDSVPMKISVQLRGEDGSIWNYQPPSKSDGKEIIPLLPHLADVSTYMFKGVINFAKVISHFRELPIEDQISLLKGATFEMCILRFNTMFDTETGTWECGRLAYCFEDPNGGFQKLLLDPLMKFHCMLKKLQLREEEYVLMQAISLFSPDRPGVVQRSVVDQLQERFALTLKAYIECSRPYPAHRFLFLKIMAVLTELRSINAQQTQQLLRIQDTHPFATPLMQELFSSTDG
Chain of Cytochrome P450 3A4 (Homo sapiens) (P08684 whole entry, looked up): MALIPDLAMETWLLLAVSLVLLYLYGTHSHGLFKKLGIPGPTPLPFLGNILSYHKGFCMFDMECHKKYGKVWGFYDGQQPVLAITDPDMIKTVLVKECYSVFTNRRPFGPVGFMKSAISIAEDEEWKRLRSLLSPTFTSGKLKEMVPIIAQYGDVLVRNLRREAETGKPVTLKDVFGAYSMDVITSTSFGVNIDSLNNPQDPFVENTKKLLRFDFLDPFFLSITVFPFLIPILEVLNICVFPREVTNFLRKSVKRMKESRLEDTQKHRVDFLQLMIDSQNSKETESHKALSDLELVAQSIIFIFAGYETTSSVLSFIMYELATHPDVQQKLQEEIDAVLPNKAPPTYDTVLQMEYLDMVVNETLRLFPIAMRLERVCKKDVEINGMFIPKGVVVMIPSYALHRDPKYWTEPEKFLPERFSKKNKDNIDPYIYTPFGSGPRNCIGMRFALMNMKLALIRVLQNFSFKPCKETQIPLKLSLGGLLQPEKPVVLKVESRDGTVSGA

CC1(C)S[C@@H]2[C@H](NC(=O)C(C(=O)O)c3ccccc3)C(=O)N2[C@H]1C(=O)O (stereo partly drawn)
inactive: Potency [1] | Potency [2] | outcome [3] | Potency [4] | max activation [5] 0.938% | Potency [6] | Potency [7] | Potency [8] | Potency [9] | Potency [10] | Potency [11] | Potency [12]

Cc1ccc(C)c(N)c1
inactive: Potency [1] | Potency [2] | outcome [3] | Potency [4] | Potency [11]
active: Potency [8] 20 µM | Potency [9] 7.11 µM | Potency [12] 3.56 µM

O=S(=O)(O)C(F)(F)F
inactive: Potency [1] | Potency [2] | outcome [3] | Potency [4] | Potency [9] | Potency [10] | Potency [13] | Potency [11]

C1CCOC1
inactive: Potency [1] | Potency [2] | outcome [3] | Potency [14] | Potency [11]

CC(=O)N(CC(O)CN(C(C)=O)c1c(I)c(C(=O)NCC(O)CO)c(I)c(C(=O)NCC(O)CO)c1I)c1c(I)c(C(=O)NCC(O)CO)c(I)c(C(=O)NCC(O)CO)c1I (stereo not drawn)
inactive: Potency [1] | Potency [2] | outcome [3] | Potency [4] | max activation [5] -0.58% | Potency [6] | Potency [7] | Potency [8] | Potency [9] | Potency [13] | Potency [11] | Potency [12]

CC(CNC1CCCCC1)OC(=O)c1ccccc1 (stereo not drawn)
inactive: Potency [1] | Potency [2] | outcome [3] | Potency [14] | Potency [11]

COC(=O)c1ccc(OC)cc1
active: Potency [13] 35.6 µM
inactive: Potency [1] | Potency [2] | outcome [3] | Potency [4] | Potency [8] | Potency [9] | Potency [11] | Potency [12]

CN1CCN(c2c(F)cc3c(=O)c(C(=O)O)cn4c3c2SCC4)CC1
inactive: Potency [1] | Potency [2] | outcome [3] | Potency [4] | max activation [5] -4.92% | Potency [6] | Potency [7] | Potency [9] | Potency [11]

OC[C@H]1O[C@@H](O[C@H]2[C@H](O)[C@@H](O)[C@H](O)O[C@@H]2CO)[C@H](O)[C@@H](O)[C@H]1O
inactive: Potency [1] | Potency [2] | outcome [3] | Potency [4] | Potency [8] | Potency [9] | Potency [10] | Potency [13] | Potency [11] | Potency [12]

C[C@]12CCC(=O)C=C1CC[C@@H]1[C@@H]2CC[C@@]2(C)[C@H]1CC[C@]2(O)C(=O)CO
active: Potency [9] 8.71 µM
inactive: Potency [1] | Potency [2] | outcome [3] | Potency [4] | max activation [5] 14.2% | Potency [6] | Potency [7] | Potency [13] | Potency [11] | Potency [12]

CCCCC1CCC(=O)O1 (stereo not drawn)
inactive: Potency [1] | Potency [2] | outcome [3] | Potency [4] | Potency [8] | Potency [9] | Potency [11] | Potency [12]

CC1(C)O[C@@H]2C[C@H]3[C@@H]4CCC5=CC(=O)CC[C@]5(C)[C@@]4(F)[C@@H](O)C[C@]3(C)[C@]2(C(=O)CCl)O1
active: Potency [4] 9.44 µM | Potency [5] 1 µM | Potency [7] 5.01 µM | Potency [9] 34.7 µM | Potency [10] 15.5 µM
inactive: Potency [1] | Potency [2] | outcome [3] | Potency [11]

Cc1ccc(C=O)s1
inactive: Potency [1] | Potency [2] | outcome [3] | Potency [4] | Potency [8] | Potency [9] | Potency [10] | Potency [11] | Potency [12]

CC(C)=CCC[C@](C)(O)[C@@H]1CC=C(C)CC1
active: Potency [9] 5.03 µM | Potency [10] 31.7 µM | Potency [13] 39.9 µM
inactive: Potency [1] | outcome [3] | Potency [4]

O=CCCc1ccccc1
active: Potency [9] 25.2 µM | Potency [10] 35.6 µM
inactive: Potency [1] | Potency [2] | outcome [3] | Potency [11]

CCCCCCOc1ccc(N)cc1
inactive: Potency [1] | outcome [3] | Potency [14] | Potency [11]
active: Potency [4] 48.6 µM | Potency [8] 35.6 µM | Potency [9] 2 µM | Potency [10] 22.4 µM | Potency [13] 3.99 µM | Potency [12] 35.6 µM

CCOC(=O)COc1ccc2c(c1)CC(NCC(O)c1cccc(Cl)c1)CC2 (stereo not drawn)
active: Potency [1] 48.9 µM | Potency [8] 0.452 µM | Potency [9] 45.2 µM | Potency [10] 35.9 µM | Potency [11] 1.39 µM
inactive: outcome [3] | Potency [4] | Potency [13] | Potency [12]

COc1cc2c(cc1N)oc1ccccc12
active: Potency [4] 27.9 µM | Potency [8] 7.25 µM | Potency [9] 4.57 µM | Potency [10] 6.46 µM | Potency [13] 0.513 µM | Potency [12] 7.25 µM
inactive: Potency [1] | outcome [3] | Potency [14] | Potency [11]

O=c1oc2c(O)c(O)cc3c(=O)oc4c(O)c(O)cc1c4c23
inactive: caspase activation [1] 0.0819% [at 19 µM] | caspase-3/7 activation [3] 0.998% [at 19 µM] | activity change, negative = cytotoxicity [14] 1.61% [at 19 µM] | activation [4] -29.4% [at 19 µM] | activity change, negative = inhibition [8] -16.4% [at 23.6 µM] | activity change, negative = inhibition [9] 0.227% [at 23.6 µM] | Potency [10] | Potency [13] | activity change, negative = inhibition [11] 6.87% [at 15.8 µM] | activity change, negative = inhibition [12] 6.71% [at 23.6 µM]

O=C(CC(=O)C(F)(F)F)c1ccccc1
inactive: Potency [1] | outcome [3] | Potency [14] | Potency [11] | Potency [12]
active: Potency [4] 55.3 µM | Potency [9] 36.1 µM | Potency [10] 32.2 µM

C1CSCCS1
inactive: Potency [1] | Potency [2] | outcome [3] | Potency [9] | Potency [10] | Potency [11] | Potency [12]
active: Potency [4] 27.1 µM

NC(Cc1ccc(F)cc1)C(=O)O (stereo not drawn)
inactive: caspase activation [1] 0.163% [at 8.39 µM] | caspase-3/7 activation [3] 2.35% [at 8.39 µM] | activity change, negative = cytotoxicity [14] -1.98% [at 8.39 µM] | activity change, negative = inhibition [11] 3.14% [at 6.97 µM]

CCCCOc1cc(C(=O)NCCN(CC)CC)c2ccccc2n1
active: Potency [8] 13.8 µM | Potency [9] 34.7 µM | Potency [11] 5.35 µM
inactive: Potency [1] | outcome [3] | max activation [5] -1.11% | Potency [10]
